Consider 40 compounds from PubChem BioAssay (Tox21).

Structures are written as SMILES. Results filed as inconclusive are left out. The source holds several records for some structures; these can differ, active in one and inactive in another. The source made the active and inactive calls. Calls follow the shape of the full dose curve.
% is scaled to controls: 0 for no effect and ±100 for the full control effect; potency is read from the fitted curve at half-maximal effect.

Chain of Acetylcholinesterase (Homo sapiens) (P22303 whole entry, looked up): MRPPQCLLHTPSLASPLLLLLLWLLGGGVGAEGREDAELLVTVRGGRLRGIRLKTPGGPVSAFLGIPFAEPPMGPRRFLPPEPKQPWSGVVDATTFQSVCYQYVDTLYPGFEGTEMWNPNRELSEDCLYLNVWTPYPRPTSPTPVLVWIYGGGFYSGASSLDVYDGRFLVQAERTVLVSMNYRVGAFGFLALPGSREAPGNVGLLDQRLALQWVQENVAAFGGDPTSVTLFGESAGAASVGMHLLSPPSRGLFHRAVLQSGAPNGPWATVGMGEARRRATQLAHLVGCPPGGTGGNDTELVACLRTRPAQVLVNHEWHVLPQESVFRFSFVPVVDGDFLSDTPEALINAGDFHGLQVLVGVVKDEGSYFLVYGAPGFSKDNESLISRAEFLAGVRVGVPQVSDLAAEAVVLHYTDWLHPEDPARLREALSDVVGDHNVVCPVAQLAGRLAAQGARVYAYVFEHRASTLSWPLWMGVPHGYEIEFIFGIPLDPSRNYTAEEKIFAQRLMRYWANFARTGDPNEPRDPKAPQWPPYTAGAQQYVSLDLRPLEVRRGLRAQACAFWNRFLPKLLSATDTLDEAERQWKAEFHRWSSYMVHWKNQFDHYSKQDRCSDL

The assay addresses Acetylcholinesterase (Homo sapiens) (UniProt P22303). The assay is described as follows: Acetylcholinesterase (AChE) small molecule antagonists: fluorescence cell-based qHTS assay (AID 1347398). Also: nearly all actives have a fitted effect of over 50% in size. To be noted: SH-SY5Y cells; Potency: AChE activity; outcome: AChE activity; series mostly up to 115 µM; activity change, negative = inhibition: at the top concentration. Summed up: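 Cellular AChE activity read as thiocholine from acetylthiocholine hydrolysis, detected by Thiolite Green fluorescence at 490/520 nm after 40 min at room temperature. Compounds were pre-incubated 30 min at 37 C on adherent SH-SY5Y cells.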
As to `O=C(O)Cn1c(=O)n(Cc2ccc(Br)cc2F)c(=O)c2ccc(Cl)cc21`, the Potency result is “inactive”.
Consider `O=C(COCCOCCOCC(=O)Nc1c(I)cc(I)c(C(=O)O)c1I)Nc1c(I)cc(I)c(C(=O)O)c1I`, for which the “activity change, negative = inhibition” value was 5.61% [at 53.7 µM] (inactive).
On the same count and under the same terms, the figure for `COc1cc(C=O)ccc1OC(=O)C(C)C` is -1.37% (inactive); for `C#CC(C)(CC)OC(=O)c1ccccc1C(=O)O` (stereo not given) it is 6.66% [at 53.7 µM] (inactive); for `CC(C)(C)C(=O)NCCCC(=O)O` it is -0.545% [at 53.7 µM] (inactive).
Consider `O=C(O)CCSCCC(=O)O`, for which the “activity change, negative = inhibition” value was 8.56% (inactive).
Still for that read-out and setting: then `CC1(C)[C@@H]2CC[C@@]1(C)[C@H](O)C2`, with 1.02% (inactive).
Same read-out and setting: the figure for `CCN1C(=O)c2ccccc2C1Nc1ccc(OCCN2CCCCC2)cc1` (stereo not given) is -9.46% [at 53.7 µM] (inactive); for `Cc1ccc(Nc2c(F)cccc2Cl)c(CC(=O)O)c1` it is -7.68% [at 53.7 µM] (inactive).
On the same count and under the same terms, the figure for `CC(C)(C(=O)c1cccnc1)c1cccnc1` is 1.04% [at 53.7 µM] (inactive).
As for `C#Cc1ccc(-c2ccccc2F)cc1`, the “activity change, negative = inhibition” value was 3.73% [at 53.7 µM] (inactive).
Regarding `Nc1ccc(S(=O)(=O)c2ccc(N)cc2)cc1`, the Potency result was “inactive”.
Turning to `COc1cc(C(=O)N2CCCCCCC2)cc(OC)c1OC`, the “activity change, negative = inhibition” value was 2.31% [at 53.7 µM] (inactive).
With `Nc1ccc(C(=O)O)cc1`, the Potency entry is “inactive”.
In the case of `CC(=O)OCC(COC(C)=O)OC(C)=O`, the Potency was 31.3 µM (active) and inactive.
`CN1C[C@@H]2C[C@H]1CN2c1cc2c(cc1F)c(=O)c(C(=O)O)cn2C1CC1`: the activity change, negative = inhibition is 1.64% [at 23.8 µM] (inactive).
As to `CCCCCCC`, the “activity change, negative = inhibition” value was 1.14% (inactive).
With `CC(=O)Nc1ccc(/C=N/NC(N)=S)cc1`, the “activity change, negative = inhibition” value was 1.8% [at 53.7 µM] (inactive).
The same measure, in the same setting: then `CC1(C)Oc2ccc(C#N)cc2[C@@H](N2CCCC2=O)[C@@H]1O`, with 3.06% [at 53.7 µM] (inactive).
Turning to `O=C(Cl)c1ccccc1[N+](=O)[O-]`, the “activity change, negative = inhibition” value was 3.07% (inactive).
`C=C(C)[C@H]1CC=C(C)C(=O)C1`: the Potency result was “inactive”.
Take `CC(C)CCCC(C)N` (stereo not given): the “activity change, negative = inhibition” value is 0.147% [at 53.7 µM] (inactive).
For the compound `CCO[Si](CCC#N)(OCC)OCC`, the Potency entry is “inactive”.
For `O=C1CCCC(=O)O1`, the “activity change, negative = inhibition” value was 1.36% (inactive).
Still for that read-out and setting: then `CC1(C)C(=O)NC(=O)N1CO`, with -8.67% (inactive); and `CC(C)c1cccc(C(C)C)c1N1C(=O)c2ccc(O)cc2C1=O`, with 2.99% (inactive).
Turning to `CC(=O)CCC(=O)O`, the Potency result was “inactive”.
Consider `CCc1oc2ccccc2c1C(=O)c1cc(I)c(O)c(I)c1`, for which the “activity change, negative = inhibition” value was 0.784% [at 53.7 µM] (inactive).
Still for that read-out and setting: the figure for `O=C(O)c1cc(O)c2c(c1)C(=O)c1cccc(O)c1C2=O` is 1.86% (inactive).
Still for that read-out and setting: then `CC1(C)CC(=O)CC(C)(C)N1`, with 1.5% (inactive).
On the same count and under the same terms, then `CC(=O)CC/C=C(\C)CC/C=C(\C)CC/C=C(\C)CCC=C(C)C`, with -19.4% [at 53.7 µM] (inactive); and `CC(C)OC(=O)c1cc(C(=O)OC(C)C)cc([N+](=O)[O-])c1`, with -10% (inactive).
As for `c1ccc2c(c1)CCc1ccccc1N2`, the Potency result is “inactive”.
Regarding `CC(=O)CC(C)(C)O`, the Potency result is “inactive”.
As to `C/C=C/C=C/CO`, the “activity change, negative = inhibition” value was -5.94% (inactive).
For the compound `Cc1cc(O)c(C(C)C)cc1Cl`, the Potency entry is “inactive”.
For the compound `O=C=Nc1cccc(C(F)(F)F)c1`, the “activity change, negative = inhibition” value is 1.65% (inactive).
On the same count and under the same terms, the figure for `O=c1cc(-c2ccccc2)oc2cc(O)cc(O)c12` is 0.676% (inactive); for `CC1=Nc2ccc3ccccc3c2C1(C)C` it is 0.463% (inactive).
On to `CC(=O)[C@@]1(O)CC[C@H]2[C@@H]3C[C@H](C)C4=CC(=O)C=C[C@]4(C)[C@@]3(F)[C@@H](O)C[C@@]21C`, for which the Potency result was “inactive”.
